# Legend:
# Experiment in all cases: DAPPL (digital affinity profiling via proximity ligation, sequencing); 10 mM Tris-HCl pH 7.5, 50 mM NaCl, 1 mM DTT, 4% glycerol, room temperature, 30 min; GST-TFs on glutathione beads, 16-mer random dsDNA library, 0.1% formaldehyde crosslink after washing; high values mean tight binding
# Conditions in all cases: protein: recombinant; tags: N-terminal GST; dsDNA, one strand shown
# [1] = target: T1, FLI1 (Homo sapiens, UniProt Q01543 1-452)
# T1 sequence: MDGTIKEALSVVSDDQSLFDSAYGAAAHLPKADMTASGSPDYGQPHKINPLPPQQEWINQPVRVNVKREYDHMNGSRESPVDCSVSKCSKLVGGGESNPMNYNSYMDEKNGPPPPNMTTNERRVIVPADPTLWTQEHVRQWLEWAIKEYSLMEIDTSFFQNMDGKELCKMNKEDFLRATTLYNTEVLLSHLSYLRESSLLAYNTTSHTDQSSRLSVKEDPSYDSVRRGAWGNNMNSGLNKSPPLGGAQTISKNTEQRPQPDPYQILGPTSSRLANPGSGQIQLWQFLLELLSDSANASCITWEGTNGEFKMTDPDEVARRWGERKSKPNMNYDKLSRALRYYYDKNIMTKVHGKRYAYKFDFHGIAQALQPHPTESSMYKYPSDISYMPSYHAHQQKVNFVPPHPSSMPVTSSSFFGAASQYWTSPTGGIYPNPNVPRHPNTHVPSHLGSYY
# Procedure, shortened: (§1)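 Human transcription factors fused to GST were expressed in yeast, captured on glutathione beads, given DNA barcodes and pooled with a GST-only negative control. Pools were incubated with 200 nmole of a 16-mer random double-stranded DNA library in Tris/NaCl/DTT/glycerol buffer at room temperature for 30 min. They were then washed, crosslinked with 0.1% formaldehyde, proximity-ligated (BsaI/T4 ligase, 1 h, 37 °C), PCR-amplified and sequenced on an Illumina NextSeq500. Binding signal is each 6-mer's read frequency for a factor divided by its frequency for the GST control.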
# [2] = target: T2, ELK1 (Homo sapiens, UniProt P19419 1-428)
# T2 sequence: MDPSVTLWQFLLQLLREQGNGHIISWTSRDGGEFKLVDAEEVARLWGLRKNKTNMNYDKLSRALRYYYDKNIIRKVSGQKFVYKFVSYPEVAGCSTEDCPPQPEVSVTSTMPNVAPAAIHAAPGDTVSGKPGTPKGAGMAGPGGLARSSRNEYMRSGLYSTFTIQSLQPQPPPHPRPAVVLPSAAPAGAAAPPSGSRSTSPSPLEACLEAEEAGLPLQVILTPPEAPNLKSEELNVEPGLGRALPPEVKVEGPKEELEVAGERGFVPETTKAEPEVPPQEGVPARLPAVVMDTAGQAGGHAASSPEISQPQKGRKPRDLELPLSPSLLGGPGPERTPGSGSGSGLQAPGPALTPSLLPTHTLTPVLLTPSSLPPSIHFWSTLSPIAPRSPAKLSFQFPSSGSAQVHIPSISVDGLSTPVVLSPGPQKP
# Procedure, shortened: as §1
# [3] = target: T3, GABPA (Homo sapiens, UniProt Q06546 1-454)
# T3 sequence: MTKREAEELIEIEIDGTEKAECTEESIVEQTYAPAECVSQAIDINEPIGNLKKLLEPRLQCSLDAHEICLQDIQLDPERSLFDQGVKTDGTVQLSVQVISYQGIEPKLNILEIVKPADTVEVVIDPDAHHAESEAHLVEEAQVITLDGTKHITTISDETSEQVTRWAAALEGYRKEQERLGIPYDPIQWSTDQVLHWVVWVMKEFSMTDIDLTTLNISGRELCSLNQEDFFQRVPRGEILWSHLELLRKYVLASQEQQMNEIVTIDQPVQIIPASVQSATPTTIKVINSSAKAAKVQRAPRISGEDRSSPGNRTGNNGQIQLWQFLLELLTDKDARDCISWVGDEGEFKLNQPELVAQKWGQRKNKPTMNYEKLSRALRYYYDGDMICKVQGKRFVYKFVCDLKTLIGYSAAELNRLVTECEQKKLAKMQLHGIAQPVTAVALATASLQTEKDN
# Procedure, shortened: as §1
# [4] = target: T4, ERG (Homo sapiens, UniProt P11308 1-479)
# T4 sequence: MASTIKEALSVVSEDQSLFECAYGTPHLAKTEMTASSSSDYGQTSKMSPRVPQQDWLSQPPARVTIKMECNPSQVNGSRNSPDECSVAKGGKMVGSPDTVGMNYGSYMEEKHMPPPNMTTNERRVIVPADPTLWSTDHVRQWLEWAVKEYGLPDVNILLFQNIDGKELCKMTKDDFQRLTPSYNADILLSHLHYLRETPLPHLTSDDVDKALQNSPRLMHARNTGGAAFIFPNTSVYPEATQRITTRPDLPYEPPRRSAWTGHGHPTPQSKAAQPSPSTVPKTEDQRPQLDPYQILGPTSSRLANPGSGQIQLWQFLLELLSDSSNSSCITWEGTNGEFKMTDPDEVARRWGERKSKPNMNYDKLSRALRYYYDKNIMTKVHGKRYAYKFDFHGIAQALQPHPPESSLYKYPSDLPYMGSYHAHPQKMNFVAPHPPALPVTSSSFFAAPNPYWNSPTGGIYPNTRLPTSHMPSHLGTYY
# Procedure, shortened: as §1
# [5] = target: ELF1 (Homo sapiens, UniProt P32519 1-619)
# Procedure, shortened: as §1
# [6] = target: T5, EHF (Homo sapiens, UniProt Q9NZC4 1-300)
# T5 sequence: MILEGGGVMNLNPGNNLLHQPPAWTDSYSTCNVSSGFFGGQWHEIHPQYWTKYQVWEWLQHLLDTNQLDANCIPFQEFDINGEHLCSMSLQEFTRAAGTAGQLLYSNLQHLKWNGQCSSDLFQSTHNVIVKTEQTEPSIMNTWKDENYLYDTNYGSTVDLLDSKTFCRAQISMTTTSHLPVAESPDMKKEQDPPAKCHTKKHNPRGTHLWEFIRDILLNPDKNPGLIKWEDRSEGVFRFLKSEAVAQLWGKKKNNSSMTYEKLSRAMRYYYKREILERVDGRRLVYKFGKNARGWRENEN
# Procedure, shortened: as §1
# [7] = target: SPI1 (Homo sapiens, UniProt P17947 1-270)
# Procedure, shortened: as §1
# [8] = target: SPIB (Homo sapiens, UniProt Q01892 1-262)
# Procedure, shortened: as §1
# [9] = target: T6, ELK3 (Homo sapiens, UniProt P41970 1-407)
# T6 sequence: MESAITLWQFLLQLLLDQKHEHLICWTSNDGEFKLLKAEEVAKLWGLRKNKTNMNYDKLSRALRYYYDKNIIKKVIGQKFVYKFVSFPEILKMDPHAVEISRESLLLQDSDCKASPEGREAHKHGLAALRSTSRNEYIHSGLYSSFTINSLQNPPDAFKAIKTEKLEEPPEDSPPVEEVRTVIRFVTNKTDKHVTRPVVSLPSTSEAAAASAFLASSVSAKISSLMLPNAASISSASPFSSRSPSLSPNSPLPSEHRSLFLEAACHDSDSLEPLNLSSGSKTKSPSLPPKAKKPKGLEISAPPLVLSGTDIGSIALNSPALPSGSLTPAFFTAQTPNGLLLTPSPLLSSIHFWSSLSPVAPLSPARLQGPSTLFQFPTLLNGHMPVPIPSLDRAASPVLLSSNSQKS
# Procedure, shortened: as §1
# Chain of SPIB (Q01892 whole entry): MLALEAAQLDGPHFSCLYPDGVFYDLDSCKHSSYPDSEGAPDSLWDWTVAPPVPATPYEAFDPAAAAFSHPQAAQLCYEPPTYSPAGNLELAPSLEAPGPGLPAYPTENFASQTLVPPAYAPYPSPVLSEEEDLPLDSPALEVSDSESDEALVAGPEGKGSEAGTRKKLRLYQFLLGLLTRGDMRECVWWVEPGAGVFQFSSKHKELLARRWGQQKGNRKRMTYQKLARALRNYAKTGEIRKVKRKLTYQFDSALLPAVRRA
# Chain of ELF1 (P32519 whole entry): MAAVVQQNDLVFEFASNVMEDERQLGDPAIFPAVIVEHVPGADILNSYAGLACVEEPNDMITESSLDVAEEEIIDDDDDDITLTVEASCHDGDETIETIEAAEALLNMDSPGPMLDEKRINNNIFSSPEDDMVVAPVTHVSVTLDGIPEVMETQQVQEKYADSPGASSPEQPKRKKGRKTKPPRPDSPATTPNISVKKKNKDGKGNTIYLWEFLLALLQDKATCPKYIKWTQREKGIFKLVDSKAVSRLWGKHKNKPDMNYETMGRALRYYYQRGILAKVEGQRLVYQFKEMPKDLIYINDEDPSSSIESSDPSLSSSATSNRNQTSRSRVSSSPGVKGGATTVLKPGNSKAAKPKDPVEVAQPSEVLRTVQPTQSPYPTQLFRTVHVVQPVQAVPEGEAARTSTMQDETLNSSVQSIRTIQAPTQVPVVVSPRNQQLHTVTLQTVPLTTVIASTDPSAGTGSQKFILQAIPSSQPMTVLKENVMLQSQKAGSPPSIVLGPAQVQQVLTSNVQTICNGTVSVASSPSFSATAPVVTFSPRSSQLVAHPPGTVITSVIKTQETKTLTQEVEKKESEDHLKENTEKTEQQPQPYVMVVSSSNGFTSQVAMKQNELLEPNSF
sequence,measurement,setting,value
AGATTC,binding signal,[1],"1.15 fold enrichment (6-mer frequency, TF over GST control)"
same,binding signal,[2],"1.14 fold enrichment (6-mer frequency, TF over GST control)"
same,binding signal,[3],"1.16 fold enrichment (6-mer frequency, TF over GST control)"
same,binding signal,[4],"1.19 fold enrichment (6-mer frequency, TF over GST control)"
same,binding signal,[5],"1.21 fold enrichment (6-mer frequency, TF over GST control)"
same,binding signal,[6],"1.2 fold enrichment (6-mer frequency, TF over GST control)"
same,binding signal,[7],"1.22 fold enrichment (6-mer frequency, TF over GST control)"
same,binding signal,[8],"1.14 fold enrichment (6-mer frequency, TF over GST control)"
same,binding signal,[9],"1.07 fold enrichment (6-mer frequency, TF over GST control)"

# — publication PMC7862700, “An all-to-all approach to the identification of sequence-specific readers for epigenetic DNA modifications on cytosine”
